High-throughput results (PubChem)
CtBP-E1A inh: qHTS Assay for Inhibitors of the CtBP/E1A Interaction | CtBP / adenovirus E1A interaction (AlphaScreen) | activity change, % (test concentration not listed) | AlphaScreen GST-E1A/His-CtBP binding, 1536-well; stronger effect = lower value | 0.49% of 340,000 active; in the data active = activity change below about -65%; inconclusive = mostly about -30% to -63%
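GST-E1A and His-tagged CtBP (125 nM each as 5X stock) were preincubated with pin-transferred compound for 2 h at 37 °C in the dark, then glutathione donor and nickel acceptor beads were added for 1 h before AlphaScreen reading.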
TDP1 block: qHTS Assay for Inhibitors of Tyrosyl-DNA Phosphodiesterase (TDP1). Tyrosyl-DNA phosphodiesterase 1 (Homo sapiens), Q9NUW8. recombinant TDP1, AlphaScreen DNA substrate cleavage. Potency, µM (doses to about 130 µM), without a hit: top-dose activity change, negative = inhibition, usual class: inhibitors. 0.28% of 350,000 active. AID 485290, 2010; also: potency is read from the fitted curve at half-maximal effect; nearly all actives have a fitted effect of over 40% in size
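Here, a 5' biotin and 3' phosphotyrosine-FITC DNA oligonucleotide reports Tdp1 activity: intact substrate bridges AlphaScreen beads, while cleavage leaves a 3' phosphate and drops signal. All incubations at room temperature.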
DT40 TDP1 no CPT: qHTS for Inhibitors of human tyrosyl-DNA phosphodiesterase 1 (TDP1): qHTS in cells in absence of CPT; Potency, µM (titrated, usually from 46.2 µM), for the others: at the top dose activity change, negative = growth inhibition, actives largely listed as inhibitors; 15% of 420,000 active; DT40 Tdp1-/- hTDP1 cells, no CPT, ATP luminescence, 48 h; also: potency is read from the fitted curve at half-maximal effect; nearly all actives have a fitted effect of over 55% in size
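Chicken DT40 Tdp1-/- cells stably complemented with human TDP1 were seeded at 400 cells/well with DMSO in place of 20 nM camptothecin. After compound pinning, cells grew at least 48 hr at 37 °C; viability read by CellTiter-Glo luminescence.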
Six1-Eya2 inh: qHTS Assay for Inhibitors of the Six1/Eya2 Interaction; Homeobox protein SIX1 (Homo sapiens) + Protein phosphatase EYA2 (Homo sapiens), …; AlphaScreen GST-Six1/His-Eya2 binding, biochemical; stronger effect = lower value; activity change, % (concentration not given with the values); 0.56% of 360,000 active; in the data active = activity change below about -65%; inconclusive = mostly about -30% to -63%
Target sequence (O00167 whole entry, looked up): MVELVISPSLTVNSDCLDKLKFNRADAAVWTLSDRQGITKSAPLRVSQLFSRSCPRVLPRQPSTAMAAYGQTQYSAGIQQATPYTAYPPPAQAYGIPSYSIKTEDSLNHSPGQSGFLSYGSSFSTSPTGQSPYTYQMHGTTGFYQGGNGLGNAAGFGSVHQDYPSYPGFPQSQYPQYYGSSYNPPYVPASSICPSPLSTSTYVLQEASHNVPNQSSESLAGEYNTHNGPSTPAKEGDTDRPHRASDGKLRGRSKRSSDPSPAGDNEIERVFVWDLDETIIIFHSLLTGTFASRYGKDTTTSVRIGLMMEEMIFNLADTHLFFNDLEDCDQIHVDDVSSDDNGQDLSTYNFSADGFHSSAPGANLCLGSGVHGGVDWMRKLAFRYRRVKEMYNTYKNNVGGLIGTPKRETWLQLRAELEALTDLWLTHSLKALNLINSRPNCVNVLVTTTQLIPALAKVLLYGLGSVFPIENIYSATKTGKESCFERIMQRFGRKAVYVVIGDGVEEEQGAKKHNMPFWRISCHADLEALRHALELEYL
Target sequence (Q15475 whole entry, looked up): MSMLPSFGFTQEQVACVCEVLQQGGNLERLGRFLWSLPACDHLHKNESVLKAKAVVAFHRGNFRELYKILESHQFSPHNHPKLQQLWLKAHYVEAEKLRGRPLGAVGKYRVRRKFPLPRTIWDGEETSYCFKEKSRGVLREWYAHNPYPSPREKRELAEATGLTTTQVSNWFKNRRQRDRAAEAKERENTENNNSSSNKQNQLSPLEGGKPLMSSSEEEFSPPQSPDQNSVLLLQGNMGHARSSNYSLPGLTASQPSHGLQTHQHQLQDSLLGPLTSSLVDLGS
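Compounds are tested against tagged Six1 and Eya2 proteins bridged by glutathione donor and nickel acceptor beads; after a one-hour incubation at 37 °C without light, AlphaScreen emission is recorded.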
TDP1 cell CPT: qHTS for Inhibitors of human tyrosyl-DNA phosphodiesterase 1 (TDP1): qHTS in cells in presence of CPT | chicken DT40 Tdp1-/-;hTDP1 cells + 20 nM CPT, ATP luminescence, 48 h | Potency, µM (series often up to 46.2 µM), without a hit: at the top dose activity change, negative = growth inhibition, hits mostly inhibitors | 12% of 420,000 active; also: potency is read from the fitted curve at half-maximal effect; nearly all actives have a fitted effect of over 55% in size
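Chicken DT40 Tdp1-/- cells stably complemented with human TDP1 were seeded at 400 cells/well in medium containing 20 nM camptothecin, exposed to pin-transferred compounds, and grown at 37 °C for at least 48 hr. Viability was read as ATP luminescence.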
IL1B secr inh: qHTS for Inhibitors of Inflammasome Signaling: IL-1-beta AlphaLISA Primary Screen; AID 743279, 2014; THP-1 LPS/ATP IL-1B secretion, AlphaLISA, 16 h; stronger effect = lower value; activity change, % at 57.5 µM; 4.7% of 360,000 active; in the data active = activity change below about -50%; inconclusive = mostly about -30% to -49%
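THP-1 cells pretreated 1 hr with compounds (up to 57.5 uM final), then stimulated with LPS (250 ng/mL final) plus ATP (1.25 mM final); secreted IL-1B measured by AlphaLISA after 16 hr, decreased signal indicating inhibition.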
Numbers without * were called inactive; ? = inconclusive; . = no result shown; [ ] = remark or other dose. Shown are actives, neighbours in structure and some others; about 18% of the full set was active somewhere. Unless noted, calls follow the shape of the dose curve; as a rule, active = well fitted curve in the direction sought with a large enough effect; inconclusive = small, poorly fitted or top-dose-only effect, or another doubt; inactive = no such curve, though single readings can be large; an effect the other way counts as inactive or inconclusive. % is scaled to controls: 0 for no effect and ±100 for the full control effect.

SMILES	CtBP-E1A inh	TDP1 block	DT40 TDP1 no CPT	Six1-Eya2 inh	TDP1 cell CPT	IL1B secr inh
CN1CCc2[nH]c3ccc(Cl)cc3c2C1	.	1%	-25%	.	4%	.
Cc1cc(C(=O)NCc2ccccc2Cl)c2ccccc2n1	1	5%	?	0	-9%	3
C/C=C\C=C\C(=O)Nc1cccc(C2=NOC3(C2)C[C@H](C(N)=O)N(C(=O)c2ccccc2C(=O)c2ccccc2)C3)c1 (some centres undefined)	.	4%	16µM*	-15	?	-12
Cc1nnsc1NC(=O)OCc1ccccc1Cl	36	2%	-28%	20	-16%	11
CCC(=O)Nc1nnc(-c2ccccn2)o1	11	3%	-12%	-29	8%	10
COc1ccc(NC(=O)C2CCCN(S(=O)(=O)c3ccc(-n4cnnn4)cc3)C2)cc1 (centres undefined)	-5	-8%	-10%	26	-3%	13
C[C@@H]1CN([C@@H](C)CO)C(=O)CCCn2nncc2CO[C@H]1CN(C)Cc1ccncc1	-9	.	-10%	12	-13%	-9
O=S(=O)(c1ccc2[nH]c3c(c2c1)CCCC3)N1CCCCC1	.	7%	23µM*	?	?	0
NC(Cc1ccc(Cl)cc1)c1csc(Nc2cc(Oc3ccccc3)ncn2)n1 (centres undefined)	-15	.	?	-10	-106%	-69*
CCN1CCN(Cc2ccc(NC(=O)c3cc(NC(=O)c4cnnc5ccccc45)cc(OC)c3)cc2C(F)(F)F)CC1	-23	4%	6.5µM*	-23	8.2µM*	3
CC(=O)c1ccc(NC(=O)C2CCCN(c3ncnc4c3nc3n4CCCCC3)C2)cc1 (centres undefined)	3	6%	13µM*	1	?	-61*
COc1cc2nc(Cl)nc(N3CCOCC3)c2cc1OC	-10	7%	?	5	?	-3
COc1ccc(NC(=O)C(=O)NCc2ccncc2)c(OC)c1	0	7%	-10%	5	-11%	-26
Cc1ccc(-c2cn(-c3ccc(Cl)cc3)c(S(=O)(=O)CC(=O)Nc3ccccc3)n2)cc1	.	15%	?	.	26µM*	.
CCOC(=O)C1=CCC(c2ccccc2)N(S(=O)(=O)c2ccc(C)cc2)[C@H]1CC (some centres undefined)	-2	.	16µM*	12	21µM*	10
Cc1ccccc1Oc1nc2c(C)cccn2c(=O)c1/C=C(\C#N)C(=O)NC1CCS(=O)(=O)C1 (centres undefined)	1	3%	21µM*	-3	12µM*	-97*
CC1CC(C)CN(C(=O)c2cc3cc(Br)cc(Br)c3o2)C1 (centres undefined)	11	-6%	?	10	-2%	-70*
CCOC(=O)N1CCN(C(=S)NC(=O)c2cccc(OC)c2)CC1	-3	-2%	-3%	17	6%	4
C=CCOC(=O)C1=C(C)OC(N)=C(C#N)C1c1ccoc1 (centres undefined)	4	5%	-1%	2	4%	18
